Data on 63 compounds can be found in PubChem BioAssay AID504329 (Southern Research Specialized Biocontainment Screening …, 2011).

In all, about 340,000 compounds went through this assay and about 1,000 (0.29%) were called active. Cut-off read from the data, not from the text of the source: inconclusive = inhibition above about 27% without an active follow-up result; inactive = below that. The list is a sample of the results. Measured potencies and affinities stand elsewhere.

The experiment can be described thus: NS1A inhibition, H1N1 influenza, cell based functional assay (AID 504329). Conditions: percent inhibition, at 12.5 µM, active compounds read high.
For `O=C(COc1cccc(NC(=O)c2cccs2)c1)c1ccc(F)cc1`, the inhibition was -6.64% (inactive).
In the case of `COc1ccc(C(=O)NC(=S)NNC(=O)c2ccccc2O)cc1`, the inhibition was 0.2% (inactive).
Under `Cc1onc(-c2ccccc2)c1C(=O)NC(=S)NNC(=O)c1ccc(O)cc1` stands 22% (inactive); under `O=C(NC(=S)NNC(=O)c1ccco1)c1ccc(F)cc1`, 9.62% (inactive).
As for `Cc1onc(-c2ccccc2)c1C(=O)NC(=S)NNC(=O)c1ccccc1O`, the figure is 20.2% (inactive).
Under `O=C(NNC(=O)c1ccccc1O)c1ccco1` stands -15.8% (inactive).
As for `Cc1ccccc1C(=O)NNC(=S)NC(=O)c1cccs1`, the inhibition is -2.01% (inactive).
`COc1ccccc1C(=O)NNC(=S)NC(=O)c1cccs1`: the inhibition is 8.16% (inactive).
As for `O=C(NC(=S)NNC(=O)c1cc2ccccc2cc1O)c1ccco1`, the figure is 12.9% (inactive).
`O=C(c1ccc([N+](=O)[O-])cc1)N(c1ccccn1)c1ccccn1`: the inhibition is 2.4% (inactive).
As for `Cc1ccc(NC(=O)c2cccc(NC(=O)/C=C/c3ccco3)c2)cc1C`, the inhibition was -4.7% (inactive).
Turning to `Cc1cccc(-c2ccc3ncnc(NCc4cccs4)c3c2)c1`, the inhibition was -11% (inactive).
Turning to `O=C(O)c1cc2ccccc2n1-c1ccccc1`, the inhibition is 16.9% (inactive).
Under `CN(C)N=C1c2cc(S(=O)(=O)N3CCOCC3)ccc2-c2ccc(S(=O)(=O)N3CCOCC3)cc21` stands 19.5% (inactive); under `O=C(CCN1C(=O)/C(=C/c2ccccc2Cl)SC1=S)Nc1cccnc1`, -1.44% (inactive).
Under `O=C(CCN1C(=O)c2ccccc2S1(=O)=O)N1CCN(c2ccccc2F)CC1` stands -1.99% (inactive); under `Cc1ccccc1C(=O)NNC(=S)NC(=O)c1ccccc1`, -4.23% (inactive); under `O=C(NC(=S)NNC(=O)c1ccccc1O)c1ccc([N+](=O)[O-])cc1`, 1.41% (inactive).
`Cc1ccc(C(=O)NC(=S)NNC(=O)c2ccccc2O)cc1`: the inhibition is 34.2% (inactive).
As for `O=C(NNC(=S)NC(=O)c1ccccc1)c1cccnc1`, the figure is 4.4% (inactive).
For `O=C(NNC(=S)NC(=O)c1ccccc1)c1cccc([N+](=O)[O-])c1`, the inhibition is -20.7% (inactive).
As for `Cc1ccccc1C(=O)NNC(=S)NC(=O)c1cccnc1`, the figure is 2.35% (inactive); as for `Cc1ccc(-n2c(CNc3ccc(F)cc3)nnc2SCC(N)=O)cc1`, 6.65% (inactive).
Regarding `Cc1cccc(NS(=O)(=O)c2cccc(C(=O)N3CCN(C/C=C/c4ccccc4)CC3)c2)c1`, the inhibition is -7.79% (inactive).
`CCN(c1ccccc1)S(=O)(=O)c1ccc2c(c1)CCCN2C(C)=O`: the inhibition was 5.4% (inactive).
Under `CC(=O)CCCC(NS(=O)(=O)CCC(Cl)(Cl)Cl)c1ccccc1` (stereo not drawn) stands 1.88% (inactive); under `Oc1ccccc1C=NCCCCCCN=Cc1ccccc1O`, -8.96% (inactive); under `Oc1ccccc1C=NCCN=Cc1ccccc1O`, 18.6% (inactive).
As to `COc1cccc(CN(C)C(=O)c2ccc(OCC(=O)N3CCOCC3)c(OC)c2)c1`, the inhibition was -6.73% (inactive).
Under `COc1ccccc1OCc1nc2ccccc2[nH]1` stands 1.78% (inactive); under `CCOC(=O)c1nc(Nc2ccc(Nc3ccccc3)cc2)c2ccccc2n1`, 10.9% (inactive).
Take `CCOC(=O)c1nc(Nc2ccc(N3CCOCC3)cc2)c2ccccc2n1`: the inhibition was -12.1% (inactive).
Under `CCCCCC(=O)Nc1ccc(S(=O)(=O)Nc2nccc(C)n2)cc1` stands -0.66% (inactive).
Under `Cc1ccc2nc(C)cc(N3CCOCC3)c2c1` stands -16.8% (inactive).
As for `Cc1csc(NC(=O)CSc2nnc(NC(=O)C3CC(=O)N(c4ccccc4)C3)s2)n1` (stereo not drawn), the figure is -4.67% (inactive); as for `O=C(CSc1ccc2nnc(-c3ccncc3)n2n1)Nc1nccs1`, -1.97% (inactive).
Turning to `Cc1nnc(NC(=O)CSc2ccc3nnc(-c4ccccn4)n3n2)s1`, the inhibition was 15.4% (inactive).
Under `COc1ccc(NC(=O)CSc2ccc(-c3ccccn3)nn2)cc1OC` stands 1.4% (inactive); under `O=C(CSc1ccc(-c2ccccn2)nn1)Nc1nccs1`, 4.83% (inactive).
As for `COc1ccc(C)cc1NC(=O)CSc1ccc(-c2cccnc2)nn1`, the figure is -8.69% (inactive); as for `Cc1ccc(NC(=O)CSc2ccc(-c3ccccn3)nn2)c(C)c1`, 3.42% (inactive).
`Cc1csc(NC(=O)CSc2ccc(-c3ccccc3)nn2)n1`: the inhibition is -3.27% (inactive).
Under `Cc1ccccc1NC(=O)CSc1ccc(-c2ccccn2)nn1` stands 12.1% (inactive).
As for `COc1cccc(N2CCN(C(=S)Nc3ccccc3)CC2)c1`, the inhibition is 4.19% (inactive).
As to `COc1ccc(CCNC(=O)COC(=O)c2ccc(C)s2)cc1`, the inhibition is -10% (inactive).
Under `COc1ccc(C(CNC(=O)C2CC(=O)N(Cc3ccc(C)cc3)C2)N(C)C)cc1` (stereo not drawn) stands -3.01% (inactive).
Under `O=C(NCCc1ccc(F)cc1)C1CCCCC1` stands 2.71% (inactive); under `CCOC(=O)C1CCCN(C(=O)COc2ccc(N(C)S(=O)(=O)c3ccc(F)cc3)cc2)C1` (stereo not drawn), -23.6% (inactive); under `Cc1nnc(SCC(=O)Nc2ccc(Cl)cn2)n1Cc1ccccc1`, 1.7% (inactive).
As for `CCOC(=O)Nc1n[nH]c(NC(=O)OCC)c1[N+](=O)[O-]`, the inhibition was 8.99% (inactive).
Consider `CO/N=C/C=C1/N(C)c2ccccc2C1(C)C`, for which the inhibition was 11.6% (inactive).
As to `CN1/C(=C\C=Nc2ccccc2)C(C)(C)c2ccccc21`, the inhibition was -3.07% (inactive).
`CN1/C(=C\C=N\O)C(C)(C)c2ccccc21`: the inhibition was -7.5% (inactive).
As for `CN1/C(=C\C=Nc2ccc3ccccc3c2)C(C)(C)c2ccccc21`, the figure is 2.41% (inactive); as for `Cc1ccc(-c2nc(CNC(=O)c3cc(C)on3)cs2)cc1`, -7.61% (inactive); as for `O=C(N/N=C/c1ccccc1)C1CCCN1C(=O)c1cc([N+](=O)[O-])cc([N+](=O)[O-])c1` (stereo not drawn), -6.49% (inactive).
As for `CNS(=O)(=O)c1cccc(C(=O)OCc2cc(=O)n3cc(Br)ccc3n2)c1`, the figure is 1.47% (inactive); as for `CCCCCSc1cc(OC)c(CCN(C)C)cc1OC`, 10.3% (inactive).
As for `CCCCCSc1cc(OC)c(CCN)cc1OC`, the inhibition is 15.3% (inactive).
As for `NC(=O)NCc1cccs1`, the figure is -4.81% (inactive); as for `O=C(O)COCc1nc2ccccc2[nH]1`, -15.3% (inactive).
Under `CC(C)N(Cc1nc2ccccc2[nH]1)C(C)C` stands -21.7% (inactive).
As for `CCn1c(SCC(=O)Nc2nccs2)nnc1-c1cccnc1`, the inhibition is -5.86% (inactive).
